{"source": "paper PMC4336329", "about": "(PLoS ONE, 2015)", "note": "The whole screen tested about 310,000 compounds, of which about 14,000 (4.5%) showed an effect of 50% or more. Effects have a minus sign here. This excerpt belongs to a sample that is enriched for strong results.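 Note: peak tail current of the secondary pulse compared with the same well before compound.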"}
{"target": "human ether-à-go-go-related gene (hERG) potassium channel (human, UniProt Q12809)", "sequence (Q12809 whole entry, looked up)": "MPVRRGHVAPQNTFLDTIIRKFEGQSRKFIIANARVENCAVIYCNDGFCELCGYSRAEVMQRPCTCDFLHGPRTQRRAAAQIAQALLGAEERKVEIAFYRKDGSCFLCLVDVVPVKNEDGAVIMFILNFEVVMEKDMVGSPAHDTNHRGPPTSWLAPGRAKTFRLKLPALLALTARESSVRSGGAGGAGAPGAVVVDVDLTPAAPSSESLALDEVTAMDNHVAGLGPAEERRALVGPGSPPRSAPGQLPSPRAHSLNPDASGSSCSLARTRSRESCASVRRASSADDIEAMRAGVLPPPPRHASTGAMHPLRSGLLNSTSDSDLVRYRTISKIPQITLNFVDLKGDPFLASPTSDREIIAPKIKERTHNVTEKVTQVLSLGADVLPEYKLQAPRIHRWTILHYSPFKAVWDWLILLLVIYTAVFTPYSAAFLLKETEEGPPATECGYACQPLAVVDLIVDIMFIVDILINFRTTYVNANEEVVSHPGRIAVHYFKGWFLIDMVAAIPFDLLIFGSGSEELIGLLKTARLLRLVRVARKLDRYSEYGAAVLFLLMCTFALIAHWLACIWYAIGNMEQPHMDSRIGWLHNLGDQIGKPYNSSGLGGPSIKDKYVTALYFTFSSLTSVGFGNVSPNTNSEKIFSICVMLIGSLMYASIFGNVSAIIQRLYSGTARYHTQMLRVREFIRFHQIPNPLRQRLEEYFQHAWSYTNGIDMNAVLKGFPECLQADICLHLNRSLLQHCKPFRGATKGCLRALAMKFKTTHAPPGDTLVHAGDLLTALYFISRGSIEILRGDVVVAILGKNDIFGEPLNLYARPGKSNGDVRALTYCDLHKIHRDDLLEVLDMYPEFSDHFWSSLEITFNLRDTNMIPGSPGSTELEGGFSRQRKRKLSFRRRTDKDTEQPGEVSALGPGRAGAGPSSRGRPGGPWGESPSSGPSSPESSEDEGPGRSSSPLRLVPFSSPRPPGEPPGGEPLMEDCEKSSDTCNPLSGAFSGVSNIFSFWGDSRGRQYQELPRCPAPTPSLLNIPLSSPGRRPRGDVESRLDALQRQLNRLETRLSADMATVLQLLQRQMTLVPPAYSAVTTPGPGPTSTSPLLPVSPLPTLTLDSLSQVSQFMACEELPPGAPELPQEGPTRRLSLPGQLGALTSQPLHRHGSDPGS", "experiment": "primary screen, population patch clamp on CHO cells stably expressing hERG; higher = less effect of the substance", "units": {"hERG current change (%, negative = inhibition) at 10uM": "%"}}
{"smiles": "Cc1ccc(CNC(=O)c2ccc(Cn3cc(-c4ccc(C)cc4)nc3-c3ccncc3)cc2)cc1", "hERG current change (%, negative = inhibition) at 10uM": 5.94}
{"smiles": "O=C(C1=C[C@H](c2ccccc2)C[C@H](OCCCCO)O1)N1CCN(Cc2ccc3c(c2)OCO3)CC1", "hERG current change (%, negative = inhibition) at 10uM": -41.8}
{"smiles": "COc1ccc(-c2[nH]ncc2CN2CCSCC2)c(OC)c1", "hERG current change (%, negative = inhibition) at 10uM": 14.7}
{"smiles": "O=C(CCCOc1ccc(Br)cc1)NCCc1ccc(OC(F)F)cc1", "hERG current change (%, negative = inhibition) at 10uM": -67.7}
{"smiles": "COc1ccnc2c1c(=O)n(Cc1ccc(F)cc1)c(=O)n2C", "hERG current change (%, negative = inhibition) at 10uM": -6.22}
{"smiles": "COc1cccc(-n2nnnc2SCC(=O)NCc2ccco2)c1", "hERG current change (%, negative = inhibition) at 10uM": -2.06}
{"smiles": "O=C(CCC(=O)c1cccs1)Nc1ccccc1F", "hERG current change (%, negative = inhibition) at 10uM": 3.01}
{"smiles": "O=c1[nH]c(=S)n(Cc2ccc(F)cc2)c(O)c1C=NCC1CCCO1", "note": "(stereo not shown)", "hERG current change (%, negative = inhibition) at 10uM": -61.9}
{"smiles": "COc1ccc2oc(=O)c(/C(C)=N/Nc3ccccc3)cc2c1", "hERG current change (%, negative = inhibition) at 10uM": -2.36}
{"smiles": "COc1ccc(N=C2SCC(c3ccc([N+](=O)[O-])cc3)=NN2CCO)cc1", "hERG current change (%, negative = inhibition) at 10uM": -53.1}
{"smiles": "COc1ccc(CCNCc2c(OC)ccc3ccccc23)cc1.O=C(O)C(=O)O", "hERG current change (%, negative = inhibition) at 10uM": -44.9}
{"smiles": "CC(CNC(=O)CCC(=O)N1CCOc2ccccc21)c1ccccc1", "note": "(stereo not shown)", "hERG current change (%, negative = inhibition) at 10uM": -9.84}
{"smiles": "CCN(Cc1nc(-c2cccc(Cl)c2)no1)CC1CCCO1", "note": "(stereo not shown)", "hERG current change (%, negative = inhibition) at 10uM": 1.7}
{"smiles": "N=c1c2c(-c3ccccc3)c(-c3ccccc3)n(Cc3ccco3)c2ncn1Cc1ccco1", "hERG current change (%, negative = inhibition) at 10uM": -71.2}
{"smiles": "Cc1ccccc1S(=O)(=O)Cc1ccc(C(=O)NCCN2CCN(Cc3ccccc3)CC2)o1", "hERG current change (%, negative = inhibition) at 10uM": -61.9}
{"smiles": "CCN1/C(=C\\C=C(C(C)=O)C(C)=O)Sc2ccccc21", "hERG current change (%, negative = inhibition) at 10uM": -2.64}
{"smiles": "Cc1ccc(-c2nn(-c3ccccc3)cc2CNCc2ccccc2)cc1.Cl", "hERG current change (%, negative = inhibition) at 10uM": 7.42}
{"smiles": "COc1ccc(N2CC(C(=O)Nc3nc4ccc(S(C)(=O)=O)cc4s3)CC2=O)cc1", "note": "(stereo not shown)", "hERG current change (%, negative = inhibition) at 10uM": 3.32}
{"smiles": "O=C(c1ccco1)N1CCN(C(=O)c2cc(-c3ccccn3)nc3ccccc23)CC1", "hERG current change (%, negative = inhibition) at 10uM": -34.8}
{"smiles": "CC1CCCN(C(=O)NC(=O)c2ccc(Cl)cc2)C1", "note": "(stereo not shown)", "hERG current change (%, negative = inhibition) at 10uM": 3.85}
{"smiles": "C1CCC(n2nnnc2CN2CCCC2)CC1", "hERG current change (%, negative = inhibition) at 10uM": -1.31}
{"smiles": "Cl.Nc1ccc(N2CCN(CCCCN3C(=O)C4CCCN4C3=O)CC2)cc1.O", "note": "(stereo not shown)", "hERG current change (%, negative = inhibition) at 10uM": -9.33}
{"smiles": "CC(C)CNC(=S)NC(=O)c1csc([N+](=O)[O-])c1", "hERG current change (%, negative = inhibition) at 10uM": 9.85}
{"smiles": "CC(C)(C)NC(=O)COC(=O)c1ccccc1NC(=O)c1ccco1", "hERG current change (%, negative = inhibition) at 10uM": -7.06}
{"smiles": "CN(C)CCCNC(=O)c1cc(C(=O)C2CCCCC2)c[nH]1", "hERG current change (%, negative = inhibition) at 10uM": -3.99}
{"smiles": "COc1ccc(-c2cc(=Nc3ccc(C)cc3)c3ccccc3o2)cc1", "hERG current change (%, negative = inhibition) at 10uM": 5.87}
{"smiles": "CCOC(=O)C1CCCCN1C(=O)CCc1c(C)nc2cc(-c3ccccc3)nn2c1C", "note": "(stereo not shown)", "hERG current change (%, negative = inhibition) at 10uM": -64.4}
{"smiles": "Cc1cc(C)c(Cn2ncn(-c3ccc(Br)cc3)c2=O)c(C)c1", "hERG current change (%, negative = inhibition) at 10uM": 19.4}
{"smiles": "Cc1ccccc1/C=N/n1c(-c2ccccn2)n[nH]c1=S", "hERG current change (%, negative = inhibition) at 10uM": 14.7}
{"smiles": "Cc1nc2cc(NC(=O)c3ccc([N+](=O)[O-])s3)ccc2s1", "hERG current change (%, negative = inhibition) at 10uM": -9.99}
{"smiles": "O=C(CCNS(=O)(=O)c1ccc(Br)cc1)NC1CCN(Cc2ccccc2)CC1", "hERG current change (%, negative = inhibition) at 10uM": -61.9}
{"smiles": "CN(Cc1ccccc1)C(=O)CSc1nnc(-c2ccco2)n1-c1ccccc1", "hERG current change (%, negative = inhibition) at 10uM": -80.2}
{"smiles": "O=C(NCc1cccnc1)c1ccc(COc2ccc(Cl)cc2)cc1", "hERG current change (%, negative = inhibition) at 10uM": -58.6}
{"smiles": "Cc1ccc(C(=O)NC(C)c2ccccc2)cc1S(=O)(=O)N1CCOCC1", "note": "(stereo not shown)", "hERG current change (%, negative = inhibition) at 10uM": -1.39}
{"smiles": "COc1ccc(COC(=O)Nc2cn(C)nc2C(F)(F)F)cc1", "hERG current change (%, negative = inhibition) at 10uM": -7.76}
{"smiles": "O=C(NCC1CC1)Nc1ccc(Cl)cc1", "hERG current change (%, negative = inhibition) at 10uM": 17.7}
{"smiles": "CC(C)c1cc(C(=O)N2CCCC(CCC(=O)N3CCN(c4ccccn4)CC3)C2)no1", "note": "(stereo not shown)", "hERG current change (%, negative = inhibition) at 10uM": -36.8}
{"smiles": "CCOC(=O)C1(CCOc2ccccc2)CCN(Cc2cccc(OC)c2)CC1", "hERG current change (%, negative = inhibition) at 10uM": -76.1}
{"smiles": "COc1ccc(NC(=O)CN(C)C(=O)/C=C/c2cn(-c3ccccc3)nc2-c2ccc(C)cc2)cc1", "hERG current change (%, negative = inhibition) at 10uM": 13.8}
{"smiles": "COc1ccc(NC(=O)c2cc(Cl)ccc2NC(=O)c2ccco2)c(OC)c1", "hERG current change (%, negative = inhibition) at 10uM": -85.2}
{"smiles": "CCCCCc1ccc(-c2ccc(OC)cc2)nc1", "hERG current change (%, negative = inhibition) at 10uM": 19.7}
{"smiles": "COc1ccc(C(=O)OCCN2CCN(C3=NS(=O)(=O)c4ccccc43)CC2)cc1OC", "hERG current change (%, negative = inhibition) at 10uM": -32.9}
{"smiles": "CCOC(=O)C1(CCOC)CCN(Cc2nc(-c3cccs3)oc2C)CC1", "hERG current change (%, negative = inhibition) at 10uM": -30.8}
{"smiles": "O=C(NCCN1CCOCC1)C1CC(=O)N(c2ccc(F)c(Cl)c2)C1", "note": "(stereo not shown)", "hERG current change (%, negative = inhibition) at 10uM": -3.45}
{"smiles": "CCOc1ccc(-c2nnc(N3CCCCC3)c3ccccc23)cc1", "hERG current change (%, negative = inhibition) at 10uM": -6.17}
{"smiles": "O=C1OC(CC(=O)N(Cc2nnc(-c3ccccc3Cl)o2)C2CC2)c2ccccc21", "note": "(stereo not shown)", "hERG current change (%, negative = inhibition) at 10uM": -40.3}
{"smiles": "COc1cccc(C(=O)N2CCN(Cc3cc(Br)ccc3OC)CC2)c1.O=C(O)C(=O)O", "hERG current change (%, negative = inhibition) at 10uM": -51.8}
{"smiles": "N#Cc1nc(-c2ccccc2F)oc1NCc1cccc2c1OCO2", "hERG current change (%, negative = inhibition) at 10uM": -24.9}
{"smiles": "Cc1cc(N2CCN(c3ccccc3)CC2)n2nnnc2n1", "hERG current change (%, negative = inhibition) at 10uM": -3.56}
{"smiles": "CN1CCN(C(=O)c2ccc(C3SCC(=O)N3Cc3ccco3)cc2)CC1", "note": "(stereo not shown)", "hERG current change (%, negative = inhibition) at 10uM": 6.13}
{"smiles": "CC(C)c1ccc(NC(=O)c2cc3c(=O)n(C)c4ccccc4c3n2C)cc1", "hERG current change (%, negative = inhibition) at 10uM": 6.96}
{"smiles": "S=C(NCCN1CCOCC1)Nc1ccc(Cl)cc1Cl", "hERG current change (%, negative = inhibition) at 10uM": -18}
